Our source for the outcome and AC50 values is PubChem BioAssay (EPA / NIEHS).

For assay [1], the target named is Myc proto-oncogene protein (Homo sapiens) (UniProt P01106). In words: ATG_Myc_CIS: Attagene CIS-FACTORIAL HepG2 Assay for human Myelocytomatosis (Myc) Proto-Oncogene Transcription Factor (AID 2282990). The conditions noted are these: HepG2, Attagene cis-reporter transcription factor activity; actives raise or lower the signal. The method, boiled down:
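DMSO-normalised, bidirectionally fitted reporter mRNA signal. HepG2 cells transfected with cis reporter constructs, treated 24 h; transcripts detected by RT-PCR, 6-FAM primer extension and CE.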

Assay [2] in a line: ATG_NRF2_ARE_CIS: Attagene CIS-FACTORIAL HepG2 Assay for human Nuclear Factor Erythroid 2 Related Factor 2 (NFR2) response to Antioxidant Response Elements (ARE) (AID 2282992).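 For AC50: reporter mRNA level measured by RT-PCR and capillary electrophoresis fluorescence.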 The conditions noted are these: HepG2 Attagene ARE/NRF2 reporter, transcription factor activity; actives raise or lower the signal. The method, boiled down: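 Multiplexed reporter mRNA profiling in HepG2 after a 24 h chemical exposure. Curves fitted in both directions relative to DMSO negative control.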

A short description of assay [3]: ATG_Oct_MLP_CIS: Attagene CIS-FACTORIAL HepG2 Assay for human Octamer-Binding Transcription Factor (Oct) (AID 2282993). The conditions noted are these: HepG2 Attagene cis-factorial Oct reporter, mRNA; actives raise or lower the signal. The method, boiled down:
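HepG2 cells transiently transfected with cis-element-driven reporter transcription units (endogenous TF activity); 24 h compound exposure. Reporter mRNA quantified by RT-PCR, 6-FAM labelling, HpaI digestion and capillary electrophoresis; bidirectional fit versus DMSO baseline.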

Assay [4] addresses Cellular tumor antigen p53 (Homo sapiens) (UniProt P04637). Kind of assay: ATG_p53_CIS: Attagene CIS-FACTORIAL HepG2 Assay for human p53 Transcription Factor (AID 2282994). The conditions noted are these: HepG2 p53 cis-element reporter, Attagene mRNA; actives raise or lower the signal. The essentials: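 Multiplexed reporter mRNA assay in human HepG2 liver cells; cis-regulated units report endogenous factor activity. Values come from bidirectional curve fitting against DMSO negative control after 24 h treatment.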

Assay [5] has as its target human Peroxisome Proliferator-activated Receptor alpha (PPARa), PPARA (gene 5465) (UniProt Q07869). In words: ATG_PPARa_TRANS: Attagene TRANS-FACTORIAL HepG2 Assay for human Peroxisome Proliferator-activated Receptor alpha (PPARa) (AID 2283001; active = hit-call score of the fitted dose curve at least 0.9, where 1 is the maximum). The essentials:
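Gain-of-signal endpoint: reporter mRNA induction relative to DMSO, detected by fluorescent RT-PCR and capillary electrophoresis. HepG2 cells transiently carried GAL4-UAS-driven reporter units plus NR-Gal4 fusion; exposure lasted 24 h.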

Assay [6] concerns the target human Peroxisome Proliferator-activated Receptor delta (PPARd), PPARD (gene 5467) (UniProt Q03181). In words: ATG_PPARd_TRANS: Attagene TRANS-FACTORIAL HepG2 Assay for human Peroxisome Proliferator-activated Receptor delta (PPARd) (AID 2283002; active = hit-call score of the fitted dose curve at least 0.9, where 1 is the maximum). The method, boiled down: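 Measured quantity: GAL4-UAS reporter transcript induction in HepG2 after 24 h chemical dosing, with NR-Gal4 chimeras supplied by transient transfection. Detection by RT-PCR and capillary electrophoresis; upward fit against DMSO.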

In assay [7] the target is human Retinoic Acid Receptor beta (RARb), RARB (gene 5915) (UniProt P10826). In words: ATG_RARb_TRANS: Attagene TRANS-FACTORIAL HepG2 Assay for human Retinoic Acid Receptor beta (AID 2283004; active = hit-call score of the fitted dose curve at least 0.9, where 1 is the maximum). The method, boiled down: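 Transient transfection of HepG2 with multiple reporter units → chemical dosing, 24 h → total RNA isolation → RT with oligo(dT) → reporter-specific PCR, 6-FAM primer extension, HpaI digest → capillary electrophoresis. Positive direction vs DMSO control.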
human Retinoic Acid Receptor beta (RARb), RARB (gene 5915), sequence (P10826 whole entry, looked up): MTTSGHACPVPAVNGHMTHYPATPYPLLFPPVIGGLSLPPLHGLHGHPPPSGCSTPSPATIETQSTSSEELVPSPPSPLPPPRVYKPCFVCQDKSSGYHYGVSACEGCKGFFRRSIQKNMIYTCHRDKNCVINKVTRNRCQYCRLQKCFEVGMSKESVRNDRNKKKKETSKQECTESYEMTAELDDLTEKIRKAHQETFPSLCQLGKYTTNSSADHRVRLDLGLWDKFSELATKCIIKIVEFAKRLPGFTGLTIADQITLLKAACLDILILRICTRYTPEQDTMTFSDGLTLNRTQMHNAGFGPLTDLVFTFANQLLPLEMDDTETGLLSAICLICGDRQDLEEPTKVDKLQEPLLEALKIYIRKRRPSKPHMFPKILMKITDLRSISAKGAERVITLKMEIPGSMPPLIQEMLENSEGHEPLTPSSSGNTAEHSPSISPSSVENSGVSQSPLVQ

The target in assay [8] is human RAR-related Orphan Receptor gamma (RORg), RORC (gene 6097) (UniProt P51449). Kind of assay: ATG_RORg_TRANS: Attagene TRANS-FACTORIAL HepG2 Assay for human RAR-related Orphan Receptor gamma (RORg) (AID 2283011; active = hit-call score of the fitted dose curve at least 0.9, where 1 is the maximum). The method, boiled down:
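First, HepG2 liver cells were transfected with GAL4-UAS-driven reporter constructs and the RORg-Gal4 fusion. Next, they were treated with chemical for 24 h. Finally, reporter mRNA was quantified by RT-PCR and capillary electrophoresis, with upward activity fitted against DMSO.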

For assay [9], the target named is Retinoic acid receptor alpha (Homo sapiens) (UniProt P10276). In words: ATG_RARa_TRANS: Attagene TRANS-FACTORIAL HepG2 Assay for human Retinoic Acid Receptor alpha (RARa) (AID 2283005; active = hit-call score of the fitted dose curve at least 0.9, where 1 is the maximum). The essentials:
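HepG2 cells transiently transfected with multiple reporter units expressing chimeric RARα-GAL4 fusion, with GAL4-UAS-driven reporters. After 24 h compound exposure, reporter mRNA induction quantified by RT-PCR and capillary electrophoresis with fluorescent labeling; gain-of-signal fitted relative to DMSO control.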

In assay [10] the target is Peroxisome proliferator-activated receptor gamma (Homo sapiens) (UniProt P37231). Kind of assay: ATG_PPARg_TRANS: Attagene TRANS-FACTORIAL HepG2 Assay for human Peroxisome Proliferator-activated Receptor-gamma (PPARg) (AID 2283007; active = hit-call score of the fitted dose curve at least 0.9, where 1 is the maximum). The method, boiled down:
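Twenty-four hours after chemical dosing of transiently transfected HepG2 cells, isolated RNA was converted to cDNA, reporter sequences amplified and 6-FAM-labelled, then HpaI-digested and analysed by capillary electrophoresis. Signal increase against DMSO was fitted.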

The target of assay [11] is Nuclear receptor subfamily 1 group I member 2 (Homo sapiens) (UniProt O75469). In words: ATG_PXR_TRANS: Attagene TRANS-FACTORIAL HepG2 Assay for human Pregnane X Receptor (PXR) (AID 2283008; active = hit-call score of the fitted dose curve at least 0.9, where 1 is the maximum). The essentials:
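Measures mRNA induction of a GAL4-UAS-driven reporter in human HepG2 cells transiently expressing PXR fused to Gal4, following 24 h treatment. DMSO served as negative control and baseline.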

The target of assay [12] is human Retinoic Acid Receptor gamma (RARg), RARG (gene 5916) (UniProt P13631). In words: ATG_RARg_TRANS: Attagene TRANS-FACTORIAL HepG2 Assay for human Retinoic Acid Receptor gamma (RARg) (AID 2283009; active = hit-call score of the fitted dose curve at least 0.9, where 1 is the maximum). The essentials: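 Transient transfection of HepG2 with multi-reporter constructs, then 24 h chemical treatment. Total RNA isolated, reverse-transcribed, PCR-amplified, fluorescently labelled and resolved by capillary electrophoresis; activity scored as mRNA induction versus DMSO.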
human Retinoic Acid Receptor gamma (RARg), RARG (gene 5916), sequence (P13631 whole entry, looked up): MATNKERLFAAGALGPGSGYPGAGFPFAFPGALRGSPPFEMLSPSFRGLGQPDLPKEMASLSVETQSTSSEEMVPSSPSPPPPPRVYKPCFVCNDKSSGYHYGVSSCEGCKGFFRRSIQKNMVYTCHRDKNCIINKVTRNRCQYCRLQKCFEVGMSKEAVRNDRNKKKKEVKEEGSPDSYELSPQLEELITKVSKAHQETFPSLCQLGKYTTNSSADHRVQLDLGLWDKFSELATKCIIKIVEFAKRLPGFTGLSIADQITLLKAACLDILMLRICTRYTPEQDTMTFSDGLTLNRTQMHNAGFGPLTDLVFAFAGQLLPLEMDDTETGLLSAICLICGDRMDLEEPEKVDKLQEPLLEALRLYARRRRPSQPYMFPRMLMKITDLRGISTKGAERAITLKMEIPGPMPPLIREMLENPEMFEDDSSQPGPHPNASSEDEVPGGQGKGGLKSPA

The target of assay [13] is human RAR-related Orphan Receptor beta (RORb), RORB (gene 6096) (UniProt Q92753). In words: ATG_RORb_TRANS: Attagene TRANS-FACTORIAL HepG2 Assay for human RAR-related Orphan Receptor beta (RORb) (AID 2283010; active = hit-call score of the fitted dose curve at least 0.9, where 1 is the maximum). The method, boiled down:
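Readout is reporter-gene mRNA induction, detected as fluorescence after RT-PCR and capillary electrophoresis, fitted for gain of signal against DMSO controls. Transiently transfected HepG2 liver cells carrying GAL4-UAS reporter constructs were treated for 24 hours.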

SMILES strings stand for the structures. Inconclusive results are not listed. Calls of active or inactive are those of the source. Rule for the calls, unless noted: active = hit-call score of the fitted dose curve at least 0.9, where 1 is the maximum; inactive = score below 0.9.

human RAR-related Orphan Receptor gamma (RORg), RORC (gene 6097), sequence (P51449 whole entry, looked up, the tested form may be a part): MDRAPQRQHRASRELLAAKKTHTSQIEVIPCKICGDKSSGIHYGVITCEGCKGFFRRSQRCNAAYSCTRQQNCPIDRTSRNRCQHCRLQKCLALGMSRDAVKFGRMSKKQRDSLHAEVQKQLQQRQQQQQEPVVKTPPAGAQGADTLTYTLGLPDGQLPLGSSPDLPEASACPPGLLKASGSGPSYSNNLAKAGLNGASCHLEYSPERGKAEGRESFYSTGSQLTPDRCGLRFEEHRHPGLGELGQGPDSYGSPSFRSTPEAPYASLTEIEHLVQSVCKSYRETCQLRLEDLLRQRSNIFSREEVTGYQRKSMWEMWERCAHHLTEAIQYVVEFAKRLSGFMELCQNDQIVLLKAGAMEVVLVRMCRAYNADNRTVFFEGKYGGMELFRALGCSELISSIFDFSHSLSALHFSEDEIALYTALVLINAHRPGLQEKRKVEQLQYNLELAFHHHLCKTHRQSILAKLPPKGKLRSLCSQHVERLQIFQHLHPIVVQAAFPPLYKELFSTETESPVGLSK
Cellular tumor antigen p53 (Homo sapiens), sequence (P04637 whole entry, looked up): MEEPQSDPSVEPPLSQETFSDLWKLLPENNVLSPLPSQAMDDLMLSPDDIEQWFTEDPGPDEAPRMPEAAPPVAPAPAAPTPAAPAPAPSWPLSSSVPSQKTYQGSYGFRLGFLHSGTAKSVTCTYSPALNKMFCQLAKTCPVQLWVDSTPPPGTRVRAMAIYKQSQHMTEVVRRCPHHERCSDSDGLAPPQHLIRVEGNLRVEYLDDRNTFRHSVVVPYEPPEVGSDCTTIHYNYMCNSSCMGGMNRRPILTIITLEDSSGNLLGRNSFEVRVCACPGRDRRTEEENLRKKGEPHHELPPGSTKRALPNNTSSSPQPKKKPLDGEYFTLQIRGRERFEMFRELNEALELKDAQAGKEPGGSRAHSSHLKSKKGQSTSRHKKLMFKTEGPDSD
Myc proto-oncogene protein (Homo sapiens), sequence (P01106 whole entry, looked up): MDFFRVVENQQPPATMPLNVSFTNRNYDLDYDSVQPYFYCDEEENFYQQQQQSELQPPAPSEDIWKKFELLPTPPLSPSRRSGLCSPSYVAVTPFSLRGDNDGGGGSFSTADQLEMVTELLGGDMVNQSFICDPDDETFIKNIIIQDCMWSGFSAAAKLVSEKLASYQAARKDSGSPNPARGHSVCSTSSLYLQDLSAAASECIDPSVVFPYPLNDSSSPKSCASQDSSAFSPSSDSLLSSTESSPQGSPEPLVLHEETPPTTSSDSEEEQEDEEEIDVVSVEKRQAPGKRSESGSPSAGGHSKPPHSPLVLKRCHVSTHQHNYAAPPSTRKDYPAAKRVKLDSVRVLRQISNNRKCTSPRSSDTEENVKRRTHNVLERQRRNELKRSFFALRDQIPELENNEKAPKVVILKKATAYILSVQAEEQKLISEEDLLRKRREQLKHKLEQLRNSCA
Peroxisome proliferator-activated receptor gamma (Homo sapiens), sequence (P37231 whole entry, looked up): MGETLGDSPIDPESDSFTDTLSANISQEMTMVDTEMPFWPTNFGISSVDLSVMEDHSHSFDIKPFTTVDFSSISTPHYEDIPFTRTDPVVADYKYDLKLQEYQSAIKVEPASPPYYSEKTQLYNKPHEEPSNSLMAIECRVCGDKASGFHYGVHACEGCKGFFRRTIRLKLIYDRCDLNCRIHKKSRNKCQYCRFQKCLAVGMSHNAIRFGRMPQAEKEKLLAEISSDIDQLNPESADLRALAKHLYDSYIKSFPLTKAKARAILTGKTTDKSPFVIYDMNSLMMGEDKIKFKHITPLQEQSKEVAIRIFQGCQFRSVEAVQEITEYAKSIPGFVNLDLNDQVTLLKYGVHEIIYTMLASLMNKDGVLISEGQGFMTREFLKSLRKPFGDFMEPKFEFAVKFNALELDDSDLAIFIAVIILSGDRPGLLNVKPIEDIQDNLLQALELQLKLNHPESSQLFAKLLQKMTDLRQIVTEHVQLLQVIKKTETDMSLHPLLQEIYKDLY
human Peroxisome Proliferator-activated Receptor delta (PPARd), PPARD (gene 5467), sequence (Q03181 whole entry, looked up, the tested form may be a part): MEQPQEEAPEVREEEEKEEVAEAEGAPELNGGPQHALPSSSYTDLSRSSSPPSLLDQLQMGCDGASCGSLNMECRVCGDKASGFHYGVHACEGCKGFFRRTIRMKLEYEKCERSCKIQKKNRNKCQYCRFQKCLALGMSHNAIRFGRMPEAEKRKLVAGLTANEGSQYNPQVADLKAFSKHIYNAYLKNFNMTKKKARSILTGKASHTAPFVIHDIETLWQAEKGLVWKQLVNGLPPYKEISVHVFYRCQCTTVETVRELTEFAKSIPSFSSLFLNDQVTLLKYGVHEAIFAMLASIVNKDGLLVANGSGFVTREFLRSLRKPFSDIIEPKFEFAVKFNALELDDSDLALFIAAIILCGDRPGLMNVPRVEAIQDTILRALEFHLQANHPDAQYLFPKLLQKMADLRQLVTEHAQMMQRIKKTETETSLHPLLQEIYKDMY
Nuclear receptor subfamily 1 group I member 2 (Homo sapiens), sequence (O75469 whole entry, looked up, the tested form may be a part): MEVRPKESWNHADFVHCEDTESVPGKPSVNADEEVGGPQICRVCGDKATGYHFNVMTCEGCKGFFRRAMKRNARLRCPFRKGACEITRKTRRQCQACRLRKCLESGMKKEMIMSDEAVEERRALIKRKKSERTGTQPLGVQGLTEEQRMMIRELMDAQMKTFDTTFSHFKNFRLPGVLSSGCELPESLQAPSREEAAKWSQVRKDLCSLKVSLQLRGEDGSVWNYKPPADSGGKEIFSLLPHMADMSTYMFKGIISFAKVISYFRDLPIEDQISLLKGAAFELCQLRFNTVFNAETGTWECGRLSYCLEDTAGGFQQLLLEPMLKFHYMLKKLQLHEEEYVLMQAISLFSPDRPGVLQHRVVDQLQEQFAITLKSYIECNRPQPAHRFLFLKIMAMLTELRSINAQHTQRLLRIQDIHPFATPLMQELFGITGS
human RAR-related Orphan Receptor beta (RORb), RORB (gene 6096), sequence (Q92753 whole entry, looked up, the tested form may be a part): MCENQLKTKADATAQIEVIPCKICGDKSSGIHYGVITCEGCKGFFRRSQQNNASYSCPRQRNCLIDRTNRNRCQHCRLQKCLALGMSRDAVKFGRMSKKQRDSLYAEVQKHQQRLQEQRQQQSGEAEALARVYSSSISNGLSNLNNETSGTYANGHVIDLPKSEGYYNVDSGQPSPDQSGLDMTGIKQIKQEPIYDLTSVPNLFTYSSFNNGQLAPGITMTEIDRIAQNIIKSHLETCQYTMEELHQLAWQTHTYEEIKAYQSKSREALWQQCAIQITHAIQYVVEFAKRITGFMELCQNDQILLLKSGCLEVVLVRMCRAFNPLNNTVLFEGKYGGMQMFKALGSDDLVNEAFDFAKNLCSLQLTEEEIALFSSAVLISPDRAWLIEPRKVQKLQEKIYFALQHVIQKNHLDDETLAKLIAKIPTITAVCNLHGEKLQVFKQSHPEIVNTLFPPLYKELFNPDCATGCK
Retinoic acid receptor alpha (Homo sapiens), sequence (P10276 whole entry, looked up, the tested form may be a part): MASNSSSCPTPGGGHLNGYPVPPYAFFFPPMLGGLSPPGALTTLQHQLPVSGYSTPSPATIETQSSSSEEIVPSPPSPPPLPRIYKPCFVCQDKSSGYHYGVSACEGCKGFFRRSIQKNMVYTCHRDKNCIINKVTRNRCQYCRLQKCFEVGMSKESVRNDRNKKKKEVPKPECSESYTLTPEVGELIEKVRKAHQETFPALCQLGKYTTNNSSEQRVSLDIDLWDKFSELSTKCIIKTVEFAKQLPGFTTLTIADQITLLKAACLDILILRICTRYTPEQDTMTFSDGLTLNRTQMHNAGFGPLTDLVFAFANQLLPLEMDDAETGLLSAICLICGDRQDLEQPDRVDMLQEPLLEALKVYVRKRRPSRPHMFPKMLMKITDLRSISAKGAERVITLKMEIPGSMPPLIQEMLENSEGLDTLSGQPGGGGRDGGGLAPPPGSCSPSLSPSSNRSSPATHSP

`COC(C)(C)CCO`: the outcome in [1], in assay [2], in [3], in [4], in [5] and in assay [6] was inactive. For the same compound, the compound was classed as inactive in assay [7] and in assay [8].

For orientation: AC50 means the midpoint of the concentration-response curve, whichever way the signal moves. Consider `CCc1cc(C(C)(C)C)c(O)c(C(C)(C)C)c1`, for which the call in assay [1], in assay [3], in assay [4], in [7] and in assay [9] was inactive. In addition, the AC50 in assay [2] was 52.6 µM (active); in assay [10], 61 µM (active); in [11] it was 26.8 µM (active).

Consider `Cc1c(C2(c3cc(Br)c(O)c(Br)c3C)OS(=O)(=O)c3ccccc32)cc(Br)c(O)c1Br`, for which the result in assay [1], in assay [3], in [4], in assay [6], in [10] and in assay [12] was inactive. For the same compound, the compound was called inactive in [13] and in assay [8]. For the same compound, the AC50 in assay [2] is 52.5 µM (active); in assay [11], 13 µM (active).

In the case of `CCCCCCCCN1CCCC1=O`, the outcome in assay [1], in [3], in [10] and in assay [12] was inactive. In addition, the values for the AC50 in assay [2], in [4] and in assay [11] were 66.8 µM (active), 72.6 µM (active) and 7.53 µM (active), respectively.

On to `CCCCCCOC(=O)CCC`, for which the call in assay [1], in assay [2], in assay [3], in [4], in assay [7] and in assay [9] was inactive. Further, the call in [12] was inactive. In assay [11], the AC50 is 15.1 µM (active).

As to `CCOc1ccc(N=Nc2ccc(C=Cc3ccc(N=Nc4ccc(OCC)cc4)cc3S(=O)(=O)O)c(S(=O)(=O)O)c2)cc1`, the result in [1], in assay [2], in [3], in [4], in assay [6] and in assay [7] was inactive. The outcome in assay [10], in assay [11] and in assay [12] was inactive.

`CCCC(=O)C(CC)Sc1ccoc1C` (stereo unspecified): the outcome in [1], in [3] and in [4] was inactive. Besides, the AC50 in [2] was 27.7 µM (active); in assay [10], 33.6 µM (active); in assay [11] it was 9.72 µM (active).

As for `C=CCCCCCCCCCC`, the compound was classed as inactive in assay [1], in assay [2], in assay [3], in [4], in assay [6] and in assay [10]. The outcome in assay [13] and in assay [8] was inactive.

Consider `Cc1ccc(C)o1`, for which the call in [1], in [2], in [3], in [4], in assay [6] and in assay [12] was inactive.

As to `CCCCC(CC)(CO)CO`, the outcome in assay [1], in [2], in [3], in assay [4], in assay [10] and in assay [11] was inactive.
